# In PubChem BioAssay:
# Calls of active or inactive are those of the source. Unless noted, no stated cut-off is given here; in the data, active means inhibition above about 80%; inactive means the rest.
# Assays:
# [1] = circadian clock period modulators, cell-based, LOPAC library, luminescence reporter (AID 2774; call rule not given here;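 further: values are relative to mean of DMSO wells on each plate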); conditions: circadian reporter cells, at 7 µM, actives lie on both sides
# [2] = LFS_MB_1R medulloblastoma cell growth inhibition, synergistic combos for chromothripsis tumors, cisplatin or BGB combos (AID 1671452); conditions: LFS_MB_1R medulloblastoma cells, stronger effect = higher value;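 further: cells exposed for 96 hours before readout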
# [3] = CRL2098 osteosarcoma cell growth inhibition, synergistic combos for chromothripsis tumors, BGB or cisplatin IC20 combos (AID 1671454); conditions: CRL2098 osteosarcoma cells, drug combinations, stronger effect = higher value;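 further: cells exposed for 96 h before readout; 0% = vehicle DMSO and 100% = killing by high DMSO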
# [4] = HD-MB03 medulloblastoma cell growth inhibition, synergistic combos for chromothripsis tumors, BGB or cisplatin IC20 combos (AID 1671455; in the data active means inhibition above about 83%;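 further: 0% = vehicle DMSO and 100% = high DMSO as cytotoxic control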); conditions: HD-MB03 medulloblastoma cells, stronger effect = higher value
# [5] = UWB1.289 ovarian carcinoma cell growth inhibition, synergistic combos for chromothripsis tumors, BGB or cisplatin combos (AID 1671456); conditions: UWB1.289 ovarian carcinoma cells, stronger effect = higher value;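 further: cells exposed to compound for four days; 0% = vehicle DMSO and 100% = killing by high DMSO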
# [6] = LFS_MB_2R medulloblastoma cell growth inhibition, synergistic combos for chromothripsis tumors, cisplatin combos (AID 1671457); conditions: LFS_MB_2R medulloblastoma cells, stronger effect = higher value;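 further: cells exposed to compound for four days before readout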
# [7] = MDA-MB-436 breast carcinoma cell growth inhibition, synergistic combos for chromothripsis tumors, BGB or cisplatin combos (AID 1671458; call rule not given here;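 further: cells exposed for 96 hours; 0% = vehicle DMSO and 100% = killing by high DMSO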); conditions: MDA-MB-436 breast carcinoma growth inhibition, drug combinations, stronger effect = higher value
# [8] = UWB1.289_BRCA1 ovarian cancer growth, cell-based, BGB or cisplatin combinations (AID 1671459); conditions: UWB1.289 BRCA1 ovarian carcinoma, drug combinations, stronger effect = higher value
# [9] = human astrocyte viability loss, single and combined drugs, cytotoxicity control for chromothriptic childhood tumor combination screen, cell-based, BGB or cisplatin IC20 combos (AID 1671460); conditions: Human astrocytes, drug combinations, stronger effect = higher value;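 further: cells exposed to compounds for 96 hours before viability readout; 0% = vehicle and 100% = killing control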
# [10] = growth inhibition of BT084 medulloblastoma cells, cell-based, ICGC_MB145, cisplatin and BGB IC40 combos (AID 1671461); conditions: drug combinations, stronger effect = higher value;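 further: cells exposed to drugs for 96 hours; 0% = vehicle DMSO and 100% = high DMSO full killing control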
# [11] = growth inhibition of RCMB18 medulloblastoma cells, cell-based, cisplatin and BGB IC40 combos (AID 1671462); conditions: stronger effect = higher value;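 further: cells exposed to compound for four days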
# [12] = growth inhibition of CRL1545 osteosarcoma cells, cell-based, cisplatin and BGB IC20 combos (AID 1671464); conditions: stronger effect = higher value;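 further: cells exposed to compound for 96 hours before readout; 0% = vehicle DMSO and 100% = high DMSO killing control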
# [13] = hESC survival regulators, cell-based (AID 493140; call rule not given here;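 further: cells exposed to compounds for four days before counting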); conditions: human embryonic stem cell survival screen; stronger effect = higher value
# [14] = test system: Hepatitis C virus NS3 helicase; assay: HCV NS3 helicase inhibitors, primary screen, biochemical, fluorescence polarization, LOPAC1280 library (AID 687035; in the data active means inhibition above about 37%); conditions: Purified HCV NS3 helicase, Cy5-dT15 ssDNA binding fluorescence polarization; stronger effect = higher value; concentration not given here
# [15] = Cy5 fluorescence quenching or enhancement artefacts, artefact control for HCV NS3 helicase inhibitor project, biochemical, LOPAC1280 (AID 687037; call rule not given here); conditions: Cy5-DNA-NS3h complex fluorescence interference counterscreen
# [16] = kinase inhibitors against Plasmodium liver-stage infection, cell-based, known kinase inhibitor set, luminescence, hepatoma host viability (AID 624392; call rule not given here;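 further: infected cells incubated roughly two days before readout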); conditions: Plasmodium liver stage in hepatoma cells, luciferase luminescence, concentration not given here; liver cell % of control: measured here: host liver cell viability; parasite % of control: stronger effect = lower value
# [17] = phospholipid biosynthesis inhibitors in animal cells, primary screen, cell-based, LOPAC library, screen 4 (AID 1347384; call rule not given here); conditions: phospholipid biosynthesis inhibition screen, at 10 µM
# [18] = target: NAD(+) hydrolase SARM1 (Homo sapiens) (UniProt Q6SZW1); assay: SARM1 TIR NADase inhibitors, cell lysate, NAD-Glo luminescence (AID 1508614;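 active means compound whose remaining NAD level is above about 45 nM, limit read from the data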); conditions: SAM-TIR HEK293T lysate NADase, at 1 µM, stronger effect = higher value
# [19] = measured here: combination with BGB IC40, at 0.05 µM
# [20] = measured here: combination with cisplatin, at 0.5 µM
# [21] = measured here: combination with cisplatin, at 5 µM
# [22] = measured here: combination with BGB at IC20, at 0.5 µM
# [23] = measured here: combination with cisplatin at IC20, at 0.5 µM
# [24] = measured here: combo with BGB at IC20, at 0.5 µM
# [25] = measured here: combo with cisplatin at IC20, at 0.5 µM
# [26] = measured here: inhibition with BGB combination, at 0.05 µM
# [27] = measured here: inhibition with cisplatin combination, at 0.05 µM
# [28] = measured here: BGB combination, at 0.5 µM
# [29] = measured here: BGB combination, at 5 µM
# [30] = measured here: cisplatin combination, at 0.5 µM
# [31] = measured here: cisplatin combination, at 5 µM
# [32] = BGB combination, concentration series, at 5 µM
# [33] = cisplatin combination, concentration series, at 5 µM
# [34] = measured here: combo with BGB IC20, at 0.5 µM
# [35] = measured here: combo with cisplatin IC20, at 0.5 µM
# [36] = cisplatin combination, at 0.5 µM
# [37] = measured here: BGB IC40 combination 0.05 uM, at 0.05 µM
# [38] = measured here: BGB IC40 combination, at 0.05 µM
# [39] = measured here: with BGB IC20 combination, at 0.5 µM
# [40] = measured here: with cisplatin IC20 combination, at 0.5 µM
# Sequence of NAD(+) hydrolase SARM1 (Homo sapiens) (Q6SZW1 whole entry, looked up): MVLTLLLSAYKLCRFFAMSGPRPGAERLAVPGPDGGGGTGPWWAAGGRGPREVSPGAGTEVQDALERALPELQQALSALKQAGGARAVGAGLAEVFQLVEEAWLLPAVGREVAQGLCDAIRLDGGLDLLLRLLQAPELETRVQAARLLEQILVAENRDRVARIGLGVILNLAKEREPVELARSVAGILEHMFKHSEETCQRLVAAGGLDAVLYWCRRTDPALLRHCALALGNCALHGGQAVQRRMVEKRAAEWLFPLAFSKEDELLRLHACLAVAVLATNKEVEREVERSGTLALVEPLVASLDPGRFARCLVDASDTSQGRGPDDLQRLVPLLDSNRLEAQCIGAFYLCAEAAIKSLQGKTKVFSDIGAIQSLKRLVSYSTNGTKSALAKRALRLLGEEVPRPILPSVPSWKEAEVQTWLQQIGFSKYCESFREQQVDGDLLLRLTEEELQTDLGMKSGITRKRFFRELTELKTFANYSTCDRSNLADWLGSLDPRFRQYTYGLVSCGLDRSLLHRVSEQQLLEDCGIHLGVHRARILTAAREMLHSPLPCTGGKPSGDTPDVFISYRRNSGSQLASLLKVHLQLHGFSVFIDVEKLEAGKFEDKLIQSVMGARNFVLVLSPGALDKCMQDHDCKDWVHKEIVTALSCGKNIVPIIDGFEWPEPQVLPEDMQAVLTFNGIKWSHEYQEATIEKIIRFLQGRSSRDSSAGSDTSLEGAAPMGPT
smiles,measurement,setting,value
FC(F)(F)c1cc(CO[C@H]2CCCN[C@H]2c2ccccc2)cc(C(F)(F)F)c1,period change,[1],0 h (inactive)
Cc1c(CC(C)(C)C(=O)O)n(Cc2ccc(Cl)cc2)c2ccc(F)cc12,period change,[1],-0.04 h (inactive)
O=c1cc(N2CCOCC2)oc2c1ccc1ccccc12,inhibition,[2]; at 0.5 µM,-3.28% (inactive)
same,inhibition,[2]; [19],-8.81%
same,inhibition,[2]; [20],-5.09%
same,inhibition,[2]; [21],16.4%
same,inhibition,[3]; at 0.5 µM,-13.1% (inactive)
same,inhibition,[3]; [22],-40.8%
same,inhibition,[3]; [23],19.4%
same,inhibition,[4]; at 0.5 µM,3.57% (inactive)
same,inhibition,[4]; [24],4.4%
same,inhibition,[4]; [25],-1.01%
same,inhibition,[5]; at 0.5 µM,-1.52% (inactive)
same,inhibition,[5]; [26],2.55%
same,inhibition,[5]; [27],-7.12%
same,inhibition,[6]; at 0.5 µM,0.24% (inactive)
same,inhibition,[6]; [20],7.58%
same,inhibition,[6]; [21],0.815%
same,inhibition,[7]; at 0.5 µM,2.45% (inactive)
same,inhibition,[7]; [28],5.3%
same,inhibition,[7]; [29],-21.1%
same,inhibition,[7]; [30],-2.44%
same,inhibition,[7]; [31],-6.05%
same,inhibition,[8]; [32],-2.5%
same,inhibition,[8]; at 0.5 µM,-1.77% (inactive)
same,inhibition,[8]; [33],4.97%
same,inhibition,[9]; at 0.5 µM,1.74% (inactive)
same,inhibition,[9]; [34],-0.854%
same,inhibition,[9]; [35],0.235%
same,inhibition,[10]; at 0.5 µM,-4.41% (inactive)
same,inhibition,[10]; [36],-0.482%
same,inhibition,"[10]; cisplatin combination, at 5 µM",-111%
same,inhibition,[10]; [37],-19.7%
same,inhibition,"[10]; single agent, at 5 µM",2.3%
same,inhibition,[11]; at 0.5 µM,-17.7% (inactive)
same,inhibition,"[11]; cisplatin combo, at 5 µM",21.8%
same,inhibition,[11]; [38],-2.3%
same,inhibition,[11]; [20],-18.7%
same,inhibition,"[11]; single agent, at 5 µM",1.08%
same,inhibition,[12]; at 0.5 µM,11.6% (inactive)
same,inhibition,[12]; [39],-23.5%
same,inhibition,[12]; [40],28%
same,inhibition,"[12]; single agent, at 0.05 µM",-4.12%
same,inhibition,"[12]; single agent, at 5 µM",-7.26%
COc1ccc2[nH]c(I)c(CCNC(C)=O)c2c1,period change,[1],-0.075 h (inactive)
C=CC(=O)c1ccc2ccccc2c1,survival,[13],46.4 (inactive)
CCOC(=O)C12CC1/C(=N\O)c1ccccc1O2 (configuration not stated),inhibition,[14],0% (inactive)
same,fluorescence ratio (interference),[15],1 (inactive)
COc1ccc(OC)c2c(=S)c3ccccc3[nH]c12,liver cell % of control,[16],97.2%
same,parasite % of control,[16],125% (inactive)
CN(C)C(=O)n1nnnc1Cc1ccc(-c2ccccc2)cc1,inhibition,[14],-2% (inactive)
same,fluorescence ratio (interference),[15],1 (inactive)
CS(=O)(=O)c1cccc(CNc2nc(Nc3ccc4c(c3)CCC(=O)N4)ncc2C(F)(F)F)c1,outcome,[17],inactive
COc1cc2nc(N3CCCN(C)CC3)nc(NC3CCN(Cc4ccccc4)CC3)c2cc1OC,inhibition,[14],3% (inactive)
same,fluorescence ratio (interference),[15],1 (inactive)
same,outcome,[17],inactive
NC(=NCCCCCCN=C(N)N=C(N)Nc1ccc(Cl)cc1)N=C(N)Nc1ccc(Cl)cc1,remaining NAD,[18],10 nM (inactive)
Cc1cccc(-c2[nH]ncc2-c2ccc3ncccc3n2)n1,liver cell % of control,[16],102%
same,parasite % of control,[16],87.4% (inactive)
same,outcome,[17],inactive
Nc1ccc(-c2ccc3ncc4ccc(=O)n(-c5cccc(C(F)(F)F)c5)c4c3c2)cn1,inhibition,[2]; at 0.5 µM,-12.4% (inactive)
same,inhibition,[2]; [19],-33.9%
same,inhibition,[2]; [20],-17%
same,inhibition,[2]; [21],48.5%
same,inhibition,[3]; at 0.5 µM,47.4% (inactive)
same,inhibition,[3]; [22],49.5%
same,inhibition,[3]; [23],49.4%
same,inhibition,[4]; at 0.5 µM,39.9% (inactive)
same,inhibition,[4]; [24],13.5%
same,inhibition,[4]; [25],69.9%
same,inhibition,[5]; at 0.5 µM,49.8% (inactive)
same,inhibition,[5]; [26],-0.684%
same,inhibition,[5]; [27],1.16%
same,inhibition,[6]; at 0.5 µM,2.91% (inactive)
same,inhibition,[6]; [20],17.6%
same,inhibition,[6]; [21],76.8%
same,inhibition,[7]; at 0.5 µM,12% (inactive)
same,inhibition,[7]; [28],0.276%
same,inhibition,[7]; [29],32.6%
same,inhibition,[7]; [30],-4.07%
same,inhibition,[7]; [31],57.7%
same,inhibition,[8]; [32],98.8%
same,inhibition,[8]; at 0.5 µM,52.1% (inactive)
same,inhibition,[8]; [33],104%
same,inhibition,[9]; at 0.5 µM,76.8% (inactive)
same,inhibition,[9]; [34],71%
same,inhibition,[9]; [35],77.3%
same,inhibition,[10]; at 0.5 µM,21.2% (inactive)
same,inhibition,[10]; [36],28.2%
same,inhibition,"[10]; cisplatin combination, at 5 µM",33.5%
same,inhibition,[10]; [37],-29.9%
same,inhibition,"[10]; single agent, at 5 µM",41.3%
same,inhibition,[11]; at 0.5 µM,16.5% (inactive)
same,inhibition,"[11]; cisplatin combo, at 5 µM",59.1%
same,inhibition,[11]; [38],-1.59%
same,inhibition,[11]; [20],23.5%
same,inhibition,"[11]; single agent, at 5 µM",62.1%
same,inhibition,[12]; at 0.5 µM,79.5% (inactive)
same,inhibition,[12]; [39],69.2%
same,inhibition,[12]; [40],84.4%
same,inhibition,"[12]; single agent, at 0.05 µM",-3.59%
same,inhibition,"[12]; single agent, at 5 µM",98.4%
